The whole screen tested about 370,000 compounds, of which about 3,000 (0.81%) were called active. This excerpt belongs to a sample that is enriched for actives. Values without a mark were called inactive.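 The calls were made as follows: active = activity above about 14% (limit read from the data; passing the limit was not always enough); inactive = the rest.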

Drawing on PubChem BioAssay AID1259318 (Sanford-Burnham Center for Chemical Genomics, 2017), this text covers activity for 52 compounds.

For this assay, the target named is Nuclear receptor subfamily 1 group D member 1 (Homo sapiens) (UniProt P20393). Briefly: modulators of Rev-erb alpha DNA binding, primary screen, biochemical, FITC-DNA, fluorescence polarization, uHTS (AID 1259318).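 Also: 0% = DMSO wells with 35 nM protein and 100% = DMSO wells with 750 nM protein.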 As to conditions: Rev-erbα–FITC-DNA binding, 90 min, at 10 µM, active compounds read high.
Chain of Nuclear receptor subfamily 1 group D member 1 (Homo sapiens) (P20393 whole entry, looked up): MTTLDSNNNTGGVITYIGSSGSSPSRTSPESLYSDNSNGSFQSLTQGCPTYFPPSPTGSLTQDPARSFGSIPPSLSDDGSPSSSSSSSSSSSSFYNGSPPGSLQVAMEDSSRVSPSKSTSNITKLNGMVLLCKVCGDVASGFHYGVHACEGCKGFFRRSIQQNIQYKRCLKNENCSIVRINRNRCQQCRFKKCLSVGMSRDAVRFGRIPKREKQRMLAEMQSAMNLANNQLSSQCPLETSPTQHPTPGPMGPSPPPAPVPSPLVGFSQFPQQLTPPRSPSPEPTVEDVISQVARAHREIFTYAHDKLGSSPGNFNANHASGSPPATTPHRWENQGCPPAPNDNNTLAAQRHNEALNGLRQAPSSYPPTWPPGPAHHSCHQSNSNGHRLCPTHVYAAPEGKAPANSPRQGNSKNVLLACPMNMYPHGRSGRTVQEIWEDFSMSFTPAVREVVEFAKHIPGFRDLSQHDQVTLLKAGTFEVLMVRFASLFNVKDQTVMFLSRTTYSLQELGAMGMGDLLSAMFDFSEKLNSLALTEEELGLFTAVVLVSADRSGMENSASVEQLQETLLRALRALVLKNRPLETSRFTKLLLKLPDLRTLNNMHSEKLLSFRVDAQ
Consider `N#Cc1ccc(OCCCN2CCC(C(O)(c3ccccc3)c3ccccc3)CC2)c(F)c1`, for which the activity is 2.99%. With `CC[C@H](NC(=O)[C@H](Cc1ccccc1)NC(=O)[C@H]1O[C@@H](n2cnc3c(=O)[nH]c(N)nc32)[C@H](O)[C@@H]1O)c1ccccc1`, the activity was 1.57%. Turning to `CCn1c(=O)c2ccccc2n(CC(=O)N2CCCc3ccccc32)c1=O`, the activity is -3.6%. Regarding `FC(F)(F)c1cccc(NC(=S)OC2CCC23CCC(c2ccccc2)CC3)c1` (configuration not stated), the activity was 5.79%. On to `O=C(c1cccs1)N1CCCC(c2nc(-c3ccc(F)cc3)no2)C1` (configuration not stated), for which the activity was 1.09%. For `CCOC(=O)CNC(=O)CSc1ccc2nnc(-c3cccnc3)n2n1`, the activity was 3.05%. Turning to `Cc1nc(Nc2ccccc2C)c2cnn(C)c2n1`, the activity is 3.28%. For `COc1ccccc1NC(=O)C(CC(=O)O)Cc1cc(C)cc(C)c1` (configuration not stated), the activity was -2.91%. `CCOC(=O)N1CCN(C(=O)COCc2cc(-c3ccc4c(c3)OCO4)on2)CC1`: the activity was 2.06%. Consider `C=C(C)C(=O)O[C@H]1C/C(C)=C\C(=O)/C=C(\C)[C@H](O)[C@@H]2OC(=O)C(=C)[C@@H]21`, for which the activity is -13.3%. As for `CC(C)C(C)NC(=O)COc1nc2ccccc2nc1N(C)C1CCCCC1` (configuration not stated), the activity was 62.5% (active). Regarding `CCOC(=O)Cn1c(=O)oc2cc(S(=O)(=O)NCC3CCCO3)ccc21` (configuration not stated), the activity was -1.52%.

Regarding `O=C(NC1CCC1)c1ccc(C#Cc2cccc(F)c2)c[n+]1[O-]`, the activity was 1.34%. On to `N#Cc1ccc(C(=O)OCC(=O)NC(=O)NC2CCCCC2)cc1`, for which the activity was -4.11%.

For the compound `O=[N+]([O-])c1ccc(NCCCO)c(C(F)(F)F)c1`, the activity is -1.69%. In the case of `COCCCNC(=O)C1CCC(CNS(=O)(=O)c2ccc(OC)cc2)CC1` (configuration not stated), the activity is -5.72%. Then `COc1ccc(S(=O)(=O)N2CCN(c3ncnc4c(-c5ccccc5)nsc34)CC2)cc1`, with 27.5% (active). On to `O=C(Nc1ccc(O)cc1)c1ccccc1O`, for which the activity was 3.46%.

On to `CS(=O)(=O)N(Cc1ccccc1)c1ccc(C(=O)NN=C2CCCCCC2)cc1`, for which the activity is 1.02%. As to `CCOC(=O)c1c(NC(C)=O)sc2c(O)c(Br)ccc12`, the activity is -1.09%. With `CCC(=O)O[C@]1(C(=O)CCl)[C@@H](C)CC2C3CCC4=CC(=O)C=C[C@]4(C)[C@@]3(F)[C@@H](O)C[C@@]21C` (some centres not stated), the activity is 0.94%. Then `O=C(NCc1ccc(Cl)cc1)c1cc2c(nc3sccn32)s1`, with 25.1% (active); and `Cc1ccc(SCC2=NNC(=O)C2)cc1`, with -1.27%; and `O=C(CSc1ccc2nnc(-c3ccccc3)n2n1)N1CCCc2ccccc21`, with -1.89%. Consider `COCCN1C2=C(COC(C)(C)C2)C(=S)NC1c1ccccc1` (configuration not stated), for which the activity was 1.37%.

`COc1ccc(C(=O)OCCN(C)C2CN(Cc3cn(Cc4cccc(C)c4)nn3)S(=O)(=O)C2)cc1OC` (configuration not stated): the activity is -5.04%.

As to `Fc1ccc(CNc2nc3ccccc3n3nnnc23)cc1`, the activity is 40.6% (active). On to `CC(C)(C)N1CC(c2nc3ccccc3n2Cc2ccc(F)cc2)CC1=O` (configuration not stated), for which the activity was -4.96%.

As to `Cc1cc(=O)oc(C)c1C(=O)NC1CC(C)(C)NC(C)(C)C1`, the activity is -3.78%. For `C[C@H]1O[C@@H](O[C@H]2[C@@H](O)C[C@H](O[C@H]3[C@@H](O)C[C@H](O[C@H]4CC[C@]5(C)C6C[C@@H](O)[C@]7(C)[C@@H](C8=CC(=O)OC8)CC[C@]7(O)C6CC[C@@H]5C4)O[C@@H]3C)O[C@@H]2C)C[C@H](O)[C@@H]1O` (some centres not stated), the activity was 2.73%. Consider `CC(=O)c1c(C)[nH]c(C(=O)OCC(=O)NCCC(C)C)c1C`, for which the activity was 4.11%. Take `CCCCCn1nnnc1C1c2ccccc2C(=O)N1Cc1ccco1` (configuration not stated): the activity is 17.3% (active).

With `c1ccc(CSc2ncnc3c2sc2nc(N4CCOCC4)c4c(c23)CCCC4)cc1`, the activity was 158% (active).

With `Cn1c(=O)c2c(-c3cccc(Br)c3)c(C#N)c(N)nc2n(C)c1=O`, the activity was -4.07%. Then `Oc1c(Br)cc(/C=N/NC(=S)NCC2CCCO2)cc1Br` (configuration not stated), with -2.6%; and `COc1ccc(C(=O)Nc2cccc(NC(=O)c3ccc(OC)cc3OC)n2)c(OC)c1`, with 22.5% (active); and `O=C(NC1CC1)C(Cc1ccccc1)NS(=O)(=O)c1ccccc1F` (configuration not stated), with 3.33%. `O=[N+]([O-])/C=C1\CCCCCN1`: the activity was -3.45%. Regarding `COc1cccc(-n2c(SCC(=O)c3c[nH]c4ccccc34)nc3ccccc3c2=O)c1`, the activity is 69.3% (active). As to `CN1/C(=c2/s/c(=C3/C(=O)N(c4ccccc4)NC3=Nc3ccccc3)n(C)c2=O)C(C)(C)c2ccccc21`, the activity was 42.5% (active). With `CCCNC(=O)CCc1c(C)nc2c(c(C)nn2-c2ccccc2)c1C`, the activity was -3.83%. Consider `CCOC(=O)c1ccc(NC(=O)CCn2c(=O)oc3ccccc32)cc1`, for which the activity is -4.86%.

Turning to `CC(C)C(C)NC(=O)COc1ncnc2ccccc12` (configuration not stated), the activity is 1.73%.

`COc1ccc2c(c1)CCC/C2=N\OC(=O)c1ccccc1F`: the activity is -4.23%. For `CC(=O)N1CCCN(C2=Nc3ccccc3Sc3ccccc32)CC1`, the activity is -0.32%. For `CCN(CC(=O)Nc1c(F)cccc1F)C(=O)C1CCC1`, the activity was -2.66%. Take `O=C(C1CCN(S(=O)(=O)Cc2ccccc2)CC1)N1CCCc2ccccc21`: the activity was -2.58%. For `O=C(NCc1ccco1)C1CCCN(S(=O)(=O)c2ccc(Cl)s2)C1` (configuration not stated), the activity is -2.05%. With `COc1ccc(CCNC(=O)CSc2nnc3ccc(-c4ccncc4)nn23)cc1`, the activity is 2.33%. For `COCCOC(=O)c1c(C)oc2cc(Br)c(OCC(N)=O)cc12`, the activity was -0.63%. Consider `CCn1c(=O)n2n(c1=O)[C@@]1(C=C3CCCC[C@H]32)N=C(NC(=O)c2ccccc2)N(Cc2ccccc2)[C@H]1Cc1ccccc1`, for which the activity is -9.89%. Take `COCCCNC(=O)CNC(=O)c1nn(-c2ccc(OC)cc2)c(=O)c2ccccc12`: the activity was -5.1%.
